Mdm2-MdmX inh: inhibitors of human Mdm2/MdmX interaction. O15151+Q00987. SaOS-2 split-luciferase Mdm2/MdmX complementation, luminescence. inhibition, % at 8 µM. 3% of 330,000 active. AID 485346;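 active = inhibition of at least 50% at 8 µM in the primary screen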
Target sequence (O15151 whole entry, looked up): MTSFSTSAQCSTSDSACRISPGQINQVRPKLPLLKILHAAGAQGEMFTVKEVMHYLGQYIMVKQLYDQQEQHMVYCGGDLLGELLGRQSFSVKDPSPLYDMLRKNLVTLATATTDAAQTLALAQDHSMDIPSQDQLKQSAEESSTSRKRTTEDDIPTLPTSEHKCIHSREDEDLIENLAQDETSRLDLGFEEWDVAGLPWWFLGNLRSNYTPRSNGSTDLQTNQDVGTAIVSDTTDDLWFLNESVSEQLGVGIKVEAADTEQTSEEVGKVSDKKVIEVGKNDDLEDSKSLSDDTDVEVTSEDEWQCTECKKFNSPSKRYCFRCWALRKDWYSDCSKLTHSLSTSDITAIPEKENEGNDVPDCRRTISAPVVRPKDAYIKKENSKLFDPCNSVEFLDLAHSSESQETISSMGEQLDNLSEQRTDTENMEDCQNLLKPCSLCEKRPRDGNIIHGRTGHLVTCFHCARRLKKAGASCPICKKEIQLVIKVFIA
Target sequence (Q00987 whole entry, looked up): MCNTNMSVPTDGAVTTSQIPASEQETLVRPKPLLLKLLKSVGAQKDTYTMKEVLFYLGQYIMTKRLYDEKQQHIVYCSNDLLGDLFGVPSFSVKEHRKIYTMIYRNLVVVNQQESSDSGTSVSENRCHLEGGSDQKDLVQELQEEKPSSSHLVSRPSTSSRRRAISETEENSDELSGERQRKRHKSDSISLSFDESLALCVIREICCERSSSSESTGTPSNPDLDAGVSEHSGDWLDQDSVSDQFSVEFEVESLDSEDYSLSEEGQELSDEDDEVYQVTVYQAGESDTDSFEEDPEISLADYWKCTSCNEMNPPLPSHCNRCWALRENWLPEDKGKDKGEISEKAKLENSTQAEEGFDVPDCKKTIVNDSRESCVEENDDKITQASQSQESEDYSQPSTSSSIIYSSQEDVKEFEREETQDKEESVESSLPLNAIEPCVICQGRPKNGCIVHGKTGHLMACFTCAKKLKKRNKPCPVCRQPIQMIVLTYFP
HSP90 inh: HSP90 refolding inhibition in rabbit reticulocyte lysate; inhibition, % at 5.6 µM; luciferase refolding luminescence, 3 h; 0.91% of 290,000 active;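 active = inhibition above the screen-wide mean plus 3 SD, computed separately per campaign, cut at about 16% in these data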;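 note: inhibitors lower the luminescence because luciferase stays unfolded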
KKLEB cytotox: reduces viability of KKLEB cystic fibrosis airway cells; KKLEB CF airway cells viability, ATPlite luminescence, overnight; active compounds read low; cells stimulated with P. aeruginosa culture filtrate; activity change (cytotoxicity), % at 5 µM; 0.36% of 360,000 active; AID 602141;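 active = corrected activity change at or below -50% at 5 µM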
Peg3 prom inh-1: Peg3 promoter activity inhibition; HeLa PEG-Prom luciferase reporter, luminescence, overnight; AID 588405; 1.7% of 360,000 active; inhibition, % at 20 µM;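 active = inhibition of at least 50% at 20 µM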
CF NFkB block: cystic fibrosis NF-kB activation inhibition; inhibition, % at 5 µM; AID 588850; 0.86% of 360,000 active; KKLEB NF-kB-GFP reporter, PAF-induced, GFP fluorescence overnight;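 active = at least 50% inhibition at 5 µM, scaled per plate between neutral and stimulator controls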;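 note: PAF is a Pseudomonas aeruginosa culture filtrate used as stimulus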
LGR2 antag: Drosophila LGR2 receptor signaling inhibition | inhibition, % at 9.99 µM | HEK293 LGR2, CRE-luciferase, bursicon-stimulated, 4 h | 0.35% of 380,000 active;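 active = drop in luminescence signal, shown as inhibition above about 50% in the replicate tests, limit read from the data, passing the limit was not always enough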;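 note: agonist challenge used bursicon conditioned medium at about half maximal strength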
Peg3 prom inh-2: confirmation of Peg3 promoter inhibitors | shares compounds with Peg3 prom inh-1 | HeLa PEG-Prom luciferase reporter, luminescence, overnight | inhibition, % at 20 µM | 84% of 1,300 active | AID 602417;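 active = at 20 µM dose, 40% or more inhibition averaged across four replicates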
Hits are given with their value; i = inactive; nt = no result given. In the library only some 3.6% were active in any assay of this set; here they are far more common.

SMILES	Mdm2-MdmX inh	HSP90 inh	KKLEB cytotox	Peg3 prom inh-1	CF NFkB block	LGR2 antag	Peg3 prom inh-2
COc1ccc2sc(-c3ccccc3OC)c(C#Cc3cncn3C)c2c1	i	nt	i	i	i	i	nt
O=C(NC1CCCCC1)Sc1ccc(Cl)cc1	i	i	i	66.3	i	nt	66.5
CCCNC(=O)Nc1ccc2c(c1)C(=O)N(C)[C@@H]1CC[C@@H](CC(=O)OC)O[C@@H]1CO2	nt	nt	nt	nt	nt	i	nt
COc1ccc(/C=C(\C#N)C(=O)NC(C)c2ccccc2)cc1O (stereo unspecified)	i	i	i	i	i	i	nt
Cc1cccc([C@@H]2[C@@H]3C(=O)N(Cc4ccccc4)C(=O)[C@@H]3[C@]3(Cc4ccccc4)C(=O)N(c4ccccc4)C(=O)N23)c1	i	nt	i	i	i	i	nt
Cc1ccc2ccc(C(Nc3ccccc3)c3ccccc3)c(O)c2n1 (stereo unspecified)	nt	nt	nt	nt	nt	i	nt
O=C(c1ccc(COc2ccc(Br)cc2)o1)N1N=C(C(F)F)CC1(O)C(F)F (stereo unspecified)	i	i	i	i	i	nt	nt
C[C@@H]1CN([C@@H](C)CO)C(=O)c2cc(NC(=O)NC3CCCCC3)ccc2O[C@@H](C)CCCCO[C@H]1CN(C)S(=O)(=O)c1cn(C)cn1	nt	nt	nt	nt	nt	i	nt
O=C(Nc1cccc(Cl)c1)N1C[C@@H]2[C@H](c3ccccc31)[C@@H](CO)N2C(=O)C1CCCC1	nt	nt	nt	nt	nt	i	nt
C(=Cc1c[nH]c2ccccc12)c1ccc2ccccc2n1	nt	nt	i	72.1	i	88.6	i
O=C(CCc1ccccc1)NC(NC(=S)Nc1ccc(Br)cc1)C(Cl)(Cl)Cl (stereo unspecified)	i	i	i	53.1	i	i	i
Cc1ccc(CN(C)C[C@H]2OCc3cn(nn3)CCCC(=O)N([C@H](C)CO)C[C@@H]2C)cc1	nt	nt	nt	nt	nt	i	nt
CC(C)CC1C(=O)N(Cc2cn(Cc3ccco3)nn2)CCS(=O)(=O)N1Cc1ccc(-c2ccc(F)cc2)cc1 (stereo unspecified)	nt	nt	i	63.7	i	i	61.9
O=C(Nc1ccc(-c2nc3ccccc3o2)cc1)c1ccc(N2CCOCC2)c([N+](=O)[O-])c1	i	i	-51.1	50.6	51.8	i	48.3
C[C@@H]1CN([C@@H](C)CO)C(=O)c2cc(NC(=O)C3CC3)ccc2O[C@H]1CN(C)Cc1ccc(Oc2ccccc2)cc1	nt	nt	nt	nt	nt	i	nt
c1ccc(CCNc2nc(-c3ccncc3)nc3ccccc23)cc1	i	i	i	56.2	i	nt	69.3
CC(=O)c1ccc(Nc2nc(C(N)Cc3ccc(Cl)cc3)cs2)cc1 (stereo unspecified)	nt	nt	i	56.2	i	nt	72.3
O=S(=O)(N[C@H]1C[C@@H](NS(=O)(=O)OCC(Cl)(Cl)Cl)C2CCCCC21)OCC(Cl)(Cl)Cl (stereo partly specified)	nt	i	i	60.9	i	i	83.7
COc1ccc2nc(C)cc(SCC(=O)N/N=C/c3c(OC)ccc4ccccc34)c2c1	nt	i	i	63.1	i	i	i
COc1ccc(C(=O)Nc2cccc(C(=O)N/N=C/c3ccc(OC)cc3OC)c2)cc1	i	i	i	74.2	i	i	77.2
CCOc1cccc(/C=N/NC(=S)Nc2cc(S(=O)(=O)N3CCOCC3)ccc2N2CCOCC2)c1O	i	i	i	52.7	i	i	57.0
Cc1cc(C)cc(NC(=O)Cn2c(=O)oc3cc(S(=O)(=O)N4CCC(C)CC4)ccc32)c1	i	i	i	68.4	i	i	43.8
COc1ccc(-c2sc3ccccc3c2C#Cc2cncn2C)cc1	i	nt	i	51.7	i	i	i
CC1=CC(=C2C(=O)c3ccccc3C2=O)C=C(C)N1C	i	i	i	i	i	i	nt
CO[C@H]1CN(C)C(=O)c2ccc(NC(=O)C3CCOCC3)cc2OC[C@@H](C)N(C(=O)c2ccccc2)C[C@H]1C	nt	nt	nt	nt	nt	i	nt
SMILES	Mdm2-MdmX inh	HSP90 inh	KKLEB cytotox	Peg3 prom inh-1	CF NFkB block	LGR2 antag	Peg3 prom inh-2
Cc1nn(-c2ccccc2)c2c1C(c1ccc([N+](=O)[O-])cc1)N1C(=N2)C(=O)Nc2ccccc21 (stereo unspecified)	i	i	i	52.8	i	i	50.4
Cc1ccccc1CN1[C@@H](CC(C)C)COc2cc(Br)ccc2S1(=O)=O	nt	nt	nt	nt	nt	i	nt
Cc1cc(NC(=O)c2ccc3c(c2)OCO3)no1	i	i	i	i	i	i	nt
COCOCCn1cc(CN2CCS(=O)(=O)N(Cc3ccc(-c4ccc(Cl)c(Cl)c4)cc3)C(C(C)C)C2=O)nn1 (stereo unspecified)	nt	nt	i	60.6	i	i	45.9
c1ccc(C[C@H]2CNCCN2CCCCC2CCCCC2)cc1	i	nt	i	104.8	i	i	98.2
Cc1ccc(S(=O)(=O)N(C)C[C@@H]2Oc3ccc(NC(=O)Cc4cn(C)c5ccccc45)cc3C(=O)N([C@H](C)CO)C[C@H]2C)cc1	nt	nt	nt	nt	nt	i	nt
CCCCn1c(N)c(N(CC(C)C)C(=O)c2cc(Br)c(Br)s2)c(=O)[nH]c1=O	nt	nt	i	81.2	i	i	41.4
CCn1c2ccccc2c2cc(NC(=O)C(C)OC(=O)c3ccc(NC(=O)CC#N)cc3)ccc21 (stereo unspecified)	i	nt	-65.2	66.9	i	i	55.3
CC(C)NC(=O)Nc1cccc2c1O[C@H](CN(C)C(=O)NC1CCCCC1)[C@H](C)CN([C@@H](C)CO)C2=O	nt	nt	nt	nt	nt	i	nt
NC(=O)SCC(=O)Nc1ccc(Cl)c(Cl)c1	i	i	i	66.3	i	nt	i
COCCn1c(-c2ccc(-c3ccc([N+](=O)[O-])cc3Br)o2)nc2c1c(=O)[nH]c(=O)n2CC(C)C	i	i	i	51.7	i	i	i
Cc1ccc2cc3c(N)c4c(C)ccc(C)c4nc3nc2c1	nt	i	i	103.1	i	i	97.2
CC1C(=NO)C(C)C(c2ccccc2)NC1c1ccccc1 (stereo unspecified)	i	i	i	i	i	i	nt
CCN(CC)c1ccc(S(=O)(=O)Nc2cc(Cl)ccc2Cl)cc1NC(=S)NC(=O)C1CCCC1	i	i	i	i	i	i	nt
COc1ccc(/C=C/C(=O)c2ccc3c(c2)OCCO3)cc1[N+](=O)[O-]	i	i	i	71.1	i	nt	79.8
O=C(C[C@@H]1C[C@H]2c3cc(NC(=O)C4CCOCC4)ccc3O[C@H]2[C@H](CO)O1)NCc1ccccn1	nt	nt	nt	nt	nt	i	nt
c1ccc(-c2cc(-c3cc(-c4ccccc4)on3)no2)cc1	nt	nt	i	i	i	i	nt
CCC1CN(C)C2Cc3c([nH]c4ccccc34)C(=O)CC1C2C(=O)OC (stereo unspecified)	i	i	i	i	i	i	nt
CCN(CC)c1ccc(NC(=O)Cn2c(C(C)NC(=O)c3ccccc3)nc3ccccc32)cc1 (stereo unspecified)	nt	i	i	78.5	i	i	i
O/N=C(\c1ccc(Cl)cc1Cl)c1ncc(C(F)(F)F)cc1Cl	i	i	i	57.2	i	nt	47.2
C[C@@H]1CN([C@H](C)CO)C(=O)c2cccc(NC(=O)C3CCOCC3)c2O[C@H]1CN(C)Cc1ccc(Oc2ccccc2)cc1	nt	nt	nt	nt	nt	i	nt

High-throughput results deposited in PubChem BioAssay by several laboratories.
